PubChem BioAssay (NCATS)
Where “and” joins values, the source holds several entries; their conditions need not be identical. Equal entries are not always repeated. Results filed as inconclusive are left out. Where a structure was tested more than once in an assay, its records may differ in their call. Calls of active or inactive are those of the source. Calls follow the shape of the dose curve; as a rule, active = well fitted curve in the direction sought with a large enough effect; inconclusive = small, poorly fitted or top-dose-only effect, or another doubt; inactive = no such curve, though single readings can be large; an effect the other way counts as inactive or inconclusive.

Columns and labels:
SKOV3 = assay: Primary qHTS to identify gynecologic anti-cancer compounds using libraries of approved drugs and bioactive compounds (AID 1345084); conditions: Gynecologic cancer cell panel viability, ATPlite luminescence, 48 h; series mostly up to 57.5 µM; also: nearly all actives have a fitted effect of over 55% in size
Procedure, shortened: (§1)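 Cell viability after 48 h drug treatment, ATPlite luminescence readout; five doses.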

Tov-21-G = assay: as above; conditions: Gynecologic cancer cell panel viability, ATPlite luminescence, 48 h; series mostly up to 57.5 µM
Procedure, shortened: as §1

Tov112D = assay: as above; conditions: Gynecologic cancer cell panel viability, ATPlite luminescence, 48 h; series mostly up to 57.5 µM
Procedure, shortened: as §1

[1] = Drug repurposing screens with cells derived from glioblastoma tumor samples (AID 1345199); conditions: GBM patient neurospheres viability, ATP luminescence, 48 h; also: nearly all actives have a fitted effect of over 40% in size
Procedure, shortened: (§2)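 Primary testing used CD133+ neurospheres from four GBM patients, seven concentrations, 48 h exposure and ATP-based viability; confirmation added three slower-growing patient lines.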

astro = assay: as above; conditions: viability, ATP luminescence, 48 h; series mostly up to 45.9 µM
Procedure, shortened: as §2

[2] = at 45.9 µM (top of the series), tumour line B
[3] = at 46.1 µM (top of the series), tumour line C
[4] = at 45.9 µM (top of the series), tumour line D
[5] = at 46 µM (top of the series), tumour line A
[6] = at 20 µM (top of the series), tumour line C
[7] = at 21.2 µM (top of the series), tumour line B
[8] = at 21.2 µM (top of the series), tumour line D
[9] = at 21.3 µM (top of the series), tumour line A
% is scaled to controls: 0 for no effect and ±100 for the full control effect; potency is read from the fitted curve at half-maximal effect.

C=C[C@@]1(C)CC(=O)[C@]2(O)[C@@]3(C)[C@@H](O)CCC(C)(C)[C@@H]3[C@H](O)[C@H](OC(C)=O)[C@@]2(C)O1
inactive: Potency (SKOV3) | Potency (Tov-21-G) | Potency (Tov112D) | activity, negative = cell killing [1, 2] 7.18% | activity, negative = cell killing [1, 3] -36.3%

COC(=O)C(c1ccccc1Cl)N1CCc2sccc2C1 (stereo not drawn)
active: Potency ([1]; tumour line A) 28.2 µM
inactive: Potency (SKOV3) | Potency (Tov-21-G) | Potency (Tov112D) | activity, negative = cell killing [1, 2] -13.2% | activity, negative = cell killing [1, 4] -12.6% | activity, negative = cell killing [1, 3] 2.17% | Potency (astro)

CC(=O)Nc1ccc(OCC(O)CNC(C)C)cc1 (stereo not drawn)
inactive: Potency (SKOV3) | Potency (Tov-21-G) | Potency (Tov112D) | activity, negative = cell killing [1, 2] -1.74% | activity, negative = cell killing [1, 4] -7.95% | activity, negative = cell killing [1, 5] -46.4% | activity, negative = cell killing [1, 3] -12.1% | Potency (astro)

CCCCCCCCCCCCCCC[C@H](O)[C@@H](N)CO
inactive: Potency (SKOV3) | Potency (Tov-21-G) | Potency (Tov112D)

COc1ccc(CN(CCN(C)C)c2ncccn2)cc1
inactive: Potency (SKOV3) | Potency (Tov-21-G) | Potency (Tov112D) | activity, negative = cell killing [1, 2] -6.69% | activity, negative = cell killing [1, 3] -7.28%

c1ccc(-c2nc[nH]c2-c2ccccc2)cc1
inactive: Potency (SKOV3) | Potency (Tov-21-G) | Potency (Tov112D) | activity, negative = cell killing [1, 2] -16.2%

COc1cc(O)c(C(=O)c2ccccc2)cc1S(=O)(=O)O
inactive: Potency (SKOV3) | Potency (Tov-21-G) | Potency (Tov112D) | activity, negative = cell killing [1, 2] -4.01% | activity, negative = cell killing [1, 4] -5.06% | activity, negative = cell killing [1, 5] -20.9% | activity, negative = cell killing [1, 3] 6.07% | Potency (astro)

OC1C(O)C(O)C(O)C(O)C1O (stereo not drawn)
inactive: Potency (SKOV3) | Potency (Tov-21-G) | Potency (Tov112D) | activity, negative = cell killing [1, 2] -13.8% | activity, negative = cell killing [1, 4] -13.1% | activity, negative = cell killing [1, 5] -17.2% | activity, negative = cell killing [1, 3] -1.34% | Potency (astro)

C#C[C@]1(O)CC[C@H]2[C@@H]3CCc4cc(OC)ccc4[C@H]3CC[C@@]21C
active: Potency ([1]; tumour line A) 39.8 µM
inactive: Potency (SKOV3) | Potency (Tov-21-G) | Potency (Tov112D) | activity, negative = cell killing [1, 2] -27.2% | activity, negative = cell killing [1, 3] -5.96%

O=C(O)C(Cc1cc(I)c(O)c(I)c1)c1ccccc1 (stereo not drawn)
inactive: Potency (SKOV3) | Potency (Tov-21-G) | Potency (Tov112D) | activity, negative = cell killing [1, 2] 4.75% | activity, negative = cell killing [1, 4] -5.57% | activity, negative = cell killing [1, 5] -25.7% | activity, negative = cell killing [1, 3] -25.5%

O=S(c1cc(Cl)cc(Cl)c1O)c1cc(Cl)cc(Cl)c1O
active: Potency ([1]; tumour line A) 28.2 µM
inactive: Potency (SKOV3) | Potency (Tov-21-G) | Potency (Tov112D) | activity, negative = cell killing [1, 2] -23.8% | activity, negative = cell killing [1, 4] -25% | activity, negative = cell killing [1, 3] -26.7%

CN1CCN(C2=Nc3ccccc3Sc3ccc(Cl)cc32)CC1
inactive: Potency (SKOV3) | Potency (Tov-21-G) | Potency (Tov112D) | activity, negative = cell killing [1, 3] -6.22%
active: Potency ([1]; tumour line A) 7.94 µM | Potency ([1]; tumour line D) 17.8 µM

Cc1ccc2c(Br)cc(Br)c(O)c2n1
active: Potency (SKOV3) 15.8 µM | Potency (Tov-21-G) 17.8 µM

CC(C)(C)NCC(O)COc1cccc2c1C[C@H](O)[C@H](O)C2 (stereo partly drawn)
inactive: Potency (SKOV3) | Potency (Tov-21-G) | Potency (Tov112D) | activity, negative = cell killing [1, 6] -4.25% | activity, negative = cell killing [1, 7] -2.25% | activity, negative = cell killing [1, 8] -3.22% | activity, negative = cell killing [1, 9] -16.2% | Potency (astro)

Nc1nc(N)c(-c2ccccc2)s1
inactive: Potency (SKOV3) | Potency (Tov-21-G) | Potency (Tov112D) | activity, negative = cell killing [1, 2] -11% | activity, negative = cell killing [1, 4] 8.98% | activity, negative = cell killing [1, 5] -29.6% | activity, negative = cell killing [1, 3] -25.4% | Potency (astro)

NC(=O)n1c(O)c(C(=O)c2cccs2)c2cc(Cl)ccc21
inactive: Potency (SKOV3) | Potency (Tov-21-G) | Potency (Tov112D) | activity, negative = cell killing [1, 2] -6.38% | activity, negative = cell killing [1, 4] -26.9%
active: Potency ([1]; tumour line A) 22.4 µM | Potency ([1]; tumour line C) 18.4 µM

O=C(c1ccc(F)cc1)C1CCN(CCn2c(=S)[nH]c3ccccc3c2=O)CC1
inactive: Potency (SKOV3) | Potency (Tov-21-G) | Potency (Tov112D) | activity, negative = cell killing [1, 2] -29.1%
active: Potency ([1]; tumour line A) 12.6 µM | Potency ([1]; tumour line C) 20.6 µM

N/C(=N\N=C\c1ccc(Cl)cc1)N/N=C/c1ccc(Cl)cc1
active: Potency (SKOV3) 31.6 µM
inactive: Potency (Tov-21-G) | Potency (Tov112D)

Clc1cccc(C(c2ccc3nc[nH]c3c2)n2ccnc2)c1 (stereo not drawn)
inactive: Potency (SKOV3) | Potency (Tov-21-G) | Potency (Tov112D)

C=C[C@H]1CN2CC[C@H]1C[C@@H]2[C@@H](O)c1ccnc2ccc(OC)cc12
active: Potency ([1]; tumour line A) 12.6 µM
inactive: Potency (SKOV3) | Potency (Tov-21-G) | Potency (Tov112D) | activity, negative = cell killing [1, 2] -7.35% | activity, negative = cell killing [1, 4] -6.69% | activity, negative = cell killing [1, 3] 11.9% | Potency (astro)

CN1CCC[C@@H]1CCO[C@](C)(c1ccccc1)c1ccc(Cl)cc1
active: Potency (SKOV3) 22.4 µM

CN(Cc1ccc(C(C)(C)C)cc1)Cc1cccc2ccccc12
inactive: Potency (SKOV3) | Potency (Tov-21-G) | Potency (Tov112D) | activity, negative = cell killing [1, 2] -23.3% | activity, negative = cell killing [1, 3] -13.6% and -21.7% | Potency (astro)
active: Potency ([1]; tumour line A) 22.4 µM | Potency ([1]; tumour line B) 12.6 µM | Potency ([1]; tumour line D) 22.4 µM

CC(=O)O[C@]1(C(C)=O)CC[C@H]2[C@@H]3C=C(Cl)C4=CC(=O)CC[C@]4(C)[C@H]3CC[C@@]21C
inactive: Potency (SKOV3) | Potency (Tov-21-G) | Potency (Tov112D) | activity, negative = cell killing [1, 2] -21.1%

COc1cc(N)c(Cl)cc1C(=O)NC1CCN(Cc2ccccc2)CC1
active: Potency ([1]; tumour line A) 11.2 µM
inactive: Potency (SKOV3) | Potency (Tov-21-G) | Potency (Tov112D) | activity, negative = cell killing [1, 6] 12.2% | activity, negative = cell killing [1, 7] -4.38% | activity, negative = cell killing [1, 8] -20.9% | Potency (astro)

NS(=O)(=O)c1ccc(Cl)c(S(N)(=O)=O)c1
inactive: Potency (SKOV3) | Potency (Tov-21-G) | Potency (Tov112D) | activity, negative = cell killing [1, 2] -6.27% | activity, negative = cell killing [1, 4] -11.1% | activity, negative = cell killing [1, 5] -23.6% | activity, negative = cell killing [1, 3] 27.6% | Potency (astro)

CCC1NC(=O)c2cc(S(N)(=O)=O)c(Cl)cc2N1 (stereo not drawn)
inactive: Potency (SKOV3) | Potency (Tov-21-G) | Potency (Tov112D) | activity, negative = cell killing [1, 6] -6.38% | activity, negative = cell killing [1, 7] -2.62% | activity, negative = cell killing [1, 8] -14.7% | activity, negative = cell killing [1, 9] -12.3% | Potency (astro)
